PubChem BioAssay (NCATS)
Results filed as inconclusive are left out. The source made the active and inactive calls. Unless noted, calls come from the whole dose curve; as a rule, active = well fitted curve in the direction sought with a large enough effect; inconclusive = small, poorly fitted or top-dose-only effect, or another doubt; inactive = no such curve, though single readings can be large; an effect the other way counts as inactive or inconclusive. Positions of bridges follow the written chain, without caps; N, C: chain ends. Non-standard residues stand in square brackets, D forms with d. Residues, ends and D or L forms follow the SMILES beside them. ξ: configuration not given here. *: point of attachment. Octanoyl(6-Me) = CCC(C)CCCCC(=O)*; ξThr(3R) = C[C@@H](O)C(N)C(=O)O; dDab = NCC[C@@H](N)C(=O)O; Dab = NCC[C@H](N)C(=O)O

Tests used:
[1] = High-throughput drug toxicity screening in the BPDCN cell line Cal-1 (AID 1224825; call rule not given here); conditions: Cal-1 BPDCN cell viability, qHTS; at 45.8 µM (top of the series) unless noted
Outline: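 CellTiter-Glo luminescence after 48 h compound exposure; percent activity scaled with DMSO as 100% and bortezomib (9.2 uM final) as 0%. Cal-1 cells seeded at 500/well in RPMI, 10% FBS, no phenol red.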

[2] = qHTS assay for measurement of the activity of small molecule inhibitors on Zika virus induced Caspase-3 activity in human iPSC derived neural progenitor cells (hNPCs) (AID 1224857); note: nearly all actives have a fitted effect of over 65% in size; note: potency is the fitted concentration of half-maximal effect
Outline: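 Human iPSC-derived neural progenitor cells pretreated 1 hr with compounds, then infected with Zika virus (2 FFU/cell) for 6 hours at 37 C. Caspase-3/7 measured by Caspase-Glo luminescence; % inhibition calculated from induction scaled to uninfected (0%) and infected (100%) wells.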

[3] = qHTS Screen of the MIPE 4.0 Collection Against Ewings Sarcoma (RDES) (AID 1259252); note: nearly all actives have a fitted effect of over 35% in size; note: potency is the fitted concentration of half-maximal effect
Outline: (§1)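 Viability screen: 48 h incubation at 37C, 95% humidity, 5% CO2 with serially titrated compound, followed by CellTiter-Glo readout.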

[4] = qHTS Screen of the MIPE 4.0 Collection Against Ewings Sarcoma (TC71) (AID 1259253); note: nearly all actives have a fitted effect of over 40% in size; note: potency is the fitted concentration of half-maximal effect
Outline: as §1

[5] = qHTS Screen of the MIPE 4.0 Collection Against Ewings Sarcoma (EW8) (AID 1259255); note: nearly all actives have a fitted effect of over 35% in size; note: potency is the fitted concentration of half-maximal effect
Outline: as §1

[6] = qHTS Screen of the MIPE 4.0 Collection Against Ewings Sarcoma (TC32) (AID 1259256); note: nearly all actives have a fitted effect of over 45% in size; note: potency is the fitted concentration of half-maximal effect
Outline: as §1

[7] = P-glycoprotein substrates identified in KB-8-5-11 adenocarcinoma cell line, qHTS therapeutic library screen (AID 1346987); note: nearly all actives have a fitted effect of over 65% in size; note: potency is the fitted concentration of half-maximal effect
Outline: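 Compounds are pinned in dose-response onto KB-8-5-11 cells (500 cells/well, colchicine-free medium) and left 72 h at 37 degree C. CellTiter-Glo luminescence then yields AC50 values.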

[8] = qHTS of pediatric cancer cell lines to identify multiple opportunities for drug repurposing: Primary screen for TC32 cells (AID 1347089); note: nearly all actives have a fitted effect of over 60% in size; note: potency is the fitted concentration of half-maximal effect
Outline: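 Luminescent CellTiter-Glo read-out of metabolically active TC32 cells after 48 h compound exposure. Primary: MIPE 11-point, 0.78 nM–46 µM; NPC 8-point, 0.59 nM–46 µM. Confirmatory: 11-point dilutions.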

[9] = qHTS of pediatric cancer cell lines to identify multiple opportunities for drug repurposing: Primary screen for DAOY cells (AID 1347090); note: nearly all actives have a fitted effect of over 55% in size; note: potency is the fitted concentration of half-maximal effect
Outline: (§2)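 Viability measured as metabolically active cells via CellTiter-Glo luminescence following 48 hours of compound exposure, 11-point dilutions in confirmatory testing. 500-1,000 cells/well plated 5 hours before dosing; controls were DMSO and 2.3 µM bortezomib.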

[10] = qHTS of pediatric cancer cell lines to identify multiple opportunities for drug repurposing: Primary screen for A673 cells (AID 1347092); note: nearly all actives have a fitted effect of over 45% in size; note: potency is the fitted concentration of half-maximal effect
Outline: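 A673 cells (500-1,000 cells/well in growth media) were pre-incubated 5 h at 37 degrees C, then exposed to compounds for 48 h. Viability was read as CellTiter-Glo luminescence; concentration-response curves came directly from the primary screen.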

[11] = qHTS of pediatric cancer cell lines to identify multiple opportunities for drug repurposing: Primary screen for SK-N-MC cells (AID 1347093); note: potency is the fitted concentration of half-maximal effect
Outline: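 Metabolically active cells were quantified by ATP-dependent luminescence (CellTiter-Glo, 15 min at room temperature) following 48 h treatment. Cells had been plated at 500-1,000 per well and settled for 5 h beforehand.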

[12] = qHTS of pediatric cancer cell lines to identify multiple opportunities for drug repurposing: Primary screen for BT-37 cells (AID 1347094); note: potency is the fitted concentration of half-maximal effect
Outline: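 Viability was measured as metabolically active cells after 48 hours of treatment, read by CellTiter-Glo luminescence. Compounds were tested at multiple final concentrations, giving concentration-response curves.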

[13] = NS1 protein of Zika virus - qHTS assay to identify small molecule inhibitors in human HEK 293 cells (AID 1347053); note: nearly all actives have a fitted effect of over 55% in size; note: potency is the fitted concentration of half-maximal effect
Outline: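 Readout was TR-FRET using paired anti-NS1 antibodies after 24 h infection of HEK 293 cells with ZIKV MR766 (MOI = 0.5). Compound preceded virus by 1 h; reduced signal reflects lower NS1 expression.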

[14] = qHTS of pediatric cancer cell lines to identify multiple opportunities for drug repurposing: Primary screen for SJ-GBM2 cells (AID 1347091); note: potency is the fitted concentration of half-maximal effect
Outline: as §2

[15] = qHTS assay for measurement of the activity of small molecule inhibitors on Zika virus induced Caspase-3 activity in human astrocytoma cells (AID 1224859)
Outline: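 SNB-19 astrocytoma cells, 250/well, pretreated 1 h with compounds, then Zika virus at 2 FFU/cell for 6 h at 37 C; Caspase-Glo 3/7 luminescence after 30 min; percent inhibition normalised to uninfected and infected controls.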

[16] = P-glycoprotein substrates identified in KB-3-1 adenocarcinoma cell line, qHTS therapeutic library screen (AID 1346986); note: nearly all actives have a fitted effect of over 60% in size;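 note: potency is the fitted concentration of half-maximal effect; potency is for cytotoxicity meaning loss of cell viability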
Outline: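 In 1536-well format, 500 cells/well received pinned compound titrations and were incubated 72 h, 5% CO2. Viability was read by CellTiter-Glo; cytotoxic if AC50 < 10 uM and efficacy >50%.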

CCC(C)CCCCC(=O)N[C@@H](CCN)C(=O)NC(C(=O)N[C@H](CCN)C(=O)N[C@@H]1CCNC(=O)C([C@@H](C)O)NC(=O)[C@@H](CCN)NC(=O)[C@@H](CCN)NC(=O)[C@@H](CC(C)C)NC(=O)[C@H](Cc2ccccc2)NC(=O)[C@H](CCN)NC1=O)[C@@H](C)O (stereo partly drawn) ({Octanoyl(6-Me)}-[Dab][ξThr(3R)][dDab][dDab][Dab]F[dL][dDab][dDab][ξThr(3R)]; lactam 4-C)
inactive: Potency [2] | Potency [3] | Potency [4] | Potency [5] | Potency [6] | Potency [7] | Potency [8] | Potency [9] | Potency [10] | Potency [11] | Potency [12]
116%: viability (% of control) [1]

O=C1c2cccc(O)c2C(=O)c2c(O)cc(CO)cc21
116%: viability (% of control) [1]
inactive: Potency [2] | Potency [3] | Potency [4] | Potency [5] | Potency [6] | Potency [7] | Potency [13] | Potency [8] | Potency [14] | Potency [10] | Potency [12]

O=S(=O)(O)CCSSCCS(=O)(=O)O
inactive: Potency [15] | Potency [4] | Potency [5] | Potency [7] | Potency [13] | Potency [8] | Potency [9] | Potency [14] | Potency [10] | Potency [12]
35.3%: viability (% of control) [1]
active: Potency [2] 29.6 µM | Potency [11] 10.5 µM

CC(C=CC(=O)NO)=C[C@@H](C)C(=O)c1ccc(N(C)C)cc1
active: Potency [3] 0.526 µM | Potency [4] 0.743 µM | Potency [5] 0.187 µM | Potency [6] 0.332 µM | Potency [7] 1.05 µM | Potency [8] 2.34 µM | Potency [9] 1.48 µM | Potency [14] 1.87 µM | Potency [10] 0.59 µM | Potency [11] 0.264 µM
2.32%: viability (% of control) [1]
inactive: Potency [2] | Potency [13]

CCc1ccc(C(=O)Nc2cc(CN3CCN(C)CC3)cc(C(F)(F)F)c2)cc1C#Cc1cnc2ccnn2c1
active: Potency [3] 20.9 µM | Potency [4] 29.6 µM | Potency [5] 16.6 µM | Potency [6] 14.8 µM | Potency [16] 4.11 µM | Potency [9] 23.5 µM | Potency [14] 9.35 µM | Potency [10] 9.35 µM | Potency [11] 1.87 µM | Potency [12] 24.3 µM
inactive: Potency [2]
4.46%: viability (% of control) [1]

CC(C)(C)c1nc2c3cc[nH]c(=O)c3c3cc(F)ccc3c2[nH]1
active: Potency [3] 4.18 µM | Potency [4] 5.9 µM | Potency [5] 4.69 µM | Potency [6] 4.18 µM | Potency [16] 7.31 µM | Potency [7] 5.17 µM | Potency [11] 1.18 µM
26.4%: viability (% of control) [1]
inactive: Potency [2] | Potency [13] | Potency [12]

COc1cc(C)c(C=CC(C)=CC=CC(C)=CC(=O)O)c(C)c1C
inactive: Potency [2] | Potency [3] | Potency [4] | Potency [5] | Potency [6] | Potency [16] | Potency [7] | Potency [13] | Potency [8] | Potency [10]
active: Potency [11] 18.7 µM
94.9%: viability (% of control) [1]

COc1ccnc2[nH]cc(C(=O)C(=O)N3CCN(C(=O)c4ccccc4)C[C@@H]3C)c12
active: Potency [4] 2.64 µM | Potency [6] 4.18 µM
inactive: Potency [2] | Potency [5] | Potency [7] | Potency [13] | Potency [8] | Potency [14] | Potency [10] | Potency [11] | Potency [12]
119%: viability (% of control) [1]

Cc1ccc(-n2[nH]c(C)c(N=Nc3cccc(-c4cccc(C(=O)O)c4)c3O)c2=O)cc1C
active: Potency [3] 18.7 µM | Potency [4] 11.8 µM | Potency [5] 18.7 µM | Potency [6] 6.62 µM | Potency [9] 18.7 µM | Potency [11] 14.8 µM | Potency [12] 19.5 µM
inactive: Potency [2] | Potency [7] | Potency [13]
28.2%: viability (% of control) [1]

CC(=O)O[C@H]1C[C@@H]2CC[C@H]3[C@H]4C[C@H]([N+]5(C)CCCCC5)[C@@H](OC(C)=O)[C@@]4(C)CC[C@@H]3[C@@]2(C)C[C@H]1N1CCCCC1
inactive: Potency [2] | Potency [15] | Potency [7] | Potency [13] | Potency [8] | Potency [14] | Potency [12]
123%: viability (% of control) [1]
active: Potency [4] 7.43 µM | Potency [5] 8.33 µM

COc1cc(OC)c(C=CS(=O)(=O)Cc2ccc(OC)c(NCC(=O)O)c2)c(OC)c1
active: Potency [3] 0.0935 µM | Potency [4] 0.187 µM | Potency [5] 0.235 µM | Potency [6] 0.0526 µM | Potency [7] 0.264 µM | Potency [13] 0.469 µM | Potency [8] 0.294 µM | Potency [14] 0.166 µM | Potency [10] 0.148 µM
8.09%: viability (% of control) [1]
inactive: Potency [2]

Cc1ccc([N+](=O)[O-])cc1S(=O)(=O)N(C)N=Cc1cnc2ccc(Br)cn12
inactive: Potency [2]
active: Potency [3] 0.0296 µM | Potency [4] 0.0209 µM | Potency [5] 0.0372 µM | Potency [6] 0.0469 µM | Potency [7] 0.0209 µM | Potency [13] 0.118 µM | Potency [8] 0.0829 µM | Potency [9] 0.235 µM | Potency [14] 0.118 µM | Potency [10] 0.0074 µM | Potency [12] 0.0385 µM
3.92%: viability (% of control) [1]

CCCCCN=C(N)NN=Cc1c[nH]c2ccc(OC)cc12
inactive: Potency [2]
active: Potency [3] 6.62 µM | Potency [4] 10.5 µM | Potency [5] 6.62 µM | Potency [6] 4.18 µM | Potency [7] 10.5 µM | Potency [8] 16.5 µM | Potency [11] 3.72 µM
11.8%: viability (% of control) [1]

CC(=O)OC[C@@H]1O[C@@H](n2ccc(=O)[nH]c2=O)[C@H](OC(C)=O)[C@H]1OC(C)=O
inactive: Potency [2] | Potency [3] | Potency [4] | Potency [5] | Potency [6] | Potency [7] | Potency [13] | Potency [8] | Potency [9] | Potency [14]
104%: viability (% of control) [1]
